{"source": "paper PMC12136788", "binders": {"B1": {"name": "chr10:68442948:68443070:-|CDS|ENSG00000138346|unk|total|mutant (ssRNA)", "RNA": "GGGAGUUCUACAGUCCGACGAUCCCCAAUUGUGAUGCUGCCCAAAACCGAAGAAGAAACCCAGCAUCUGAAGCAAACACACUCCGAAUAUUUCAGCCUUUGGUGUCUAAUGUUAACCCUGGAGUCACAAUCGAAGGAUAAUAACAACAGAGGAUUGAGCAUCA"}, "B2": {"name": "ENSG00000127995:stop:overlap|stop_codon|ENSG00000127995|stop_codon|NA|stop_codon (ssRNA)", "RNA": "GGGAGUUCUACAGUCCGACGAUCUAGCUGCAUUUUUUUGUGGACUCCUCAUCUUAUCAUCCAUUCAAGAUAAAUCAAAACAUUAGGUUCCAAAAAUUCUAAAAAACCUAAACUCUUCAGGCUACCUUUGUGUGUCUCUAGAAGCAACAGAGGAUUGAGCAUCA"}, "B3": {"name": "chr12:13219749:13219850:+|3pUTR|ENSG00000134531|unk|total|mutant (ssRNA)", "RNA": "GGGAGUUCUACAGUCCGACGAUCACAACAGUGGAUGGGGAGGAAGAACAGACUUUUGAGCUCUUCCCAAUACCGGAAUGUGUCCGUUCUAAAAAUUUUCUUAAGUUGUUUGCUUGGAACUCAGAGUAUAUUUUUCCAUACGAACAACAGAGGAUUGAGCAUCA"}, "B4": {"name": "chr10:128098466:128098636:-|3pUTR|ENSG00000148773|msi1|total|mutant (ssRNA)", "RNA": "GGGAGUUCUACAGUCCGACGAUCUCCUUUCCUUUCUGAAAAUAAAGUUUUGUGCUUUGGAGAAUGACUCGUGAGCACAUCUUCCGGGACCAAGAGUGACUUUCUGUAAGGAGUGACUCGUGGCUUGCCUUGGUCUCUUGGGAACAACAGAGGAUUGAGCAUCA"}, "B5": {"name": "chr7:137014887:137014989:+|CDS|ENSG00000181072|unk|total|mutant (ssRNA)", "RNA": "GGGAGUUCUACAGUCCGACGAUCGCUACUUGGCUACUGAUCCGAGAACGCAAAAUGAAUAACUCAACAAACUCCUCUAACAACCGCCUGGCUCUUACAAGUCCUUAUAAGACAUUUGAAGUGGUGUUUAUUGUCCUGGUGGCUCAACAGAGGAUUGAGCAUCA"}, "B6": {"name": "chr17:8173470:8173636:-|3pUTR|ENSG00000179029|msi1|total|mutant (ssRNA)", "RNA": "GGGAGUUCUACAGUCCGACGAUCUGUUUGUCUGUAUCGUCAGGUGGGAUAAUCCUUACCUGUUCCUCCUCCGGAGGGCAGAUCCGAACAUGAUGAUUGGAGAUGCAUGAAACGUGAUUAACGUCUCUGCGUAAUCAGGACUUGCAACAGAGGAUUGAGCAUCA"}, "B7": {"name": "ENSG00000124766:be:win_3601|3pUTR|ENSG00000124766|bound_else_gene|NA|bound_elsewhere_windowed (ssRNA)", "RNA": "GGGAGUUCUACAGUCCGACGAUCUGUACUGCGUUUUUCAUUCUUGUAUUUGACUAUUUAAUCCUUUCUACUUGUCGCUAAAUAUAAUUGUUUUAGUCUUAUGGCAUGAUGAUAGCAUAUGUGUUCAGGUUUAUAGCUGUUGUGCAACAGAGGAUUGAGCAUCA"}, "B8": {"name": "ENSG00000198589:be:win_7751|CDS|ENSG00000198589|bound_else_gene|NA|bound_elsewhere_windowed (ssRNA)", "RNA": "GGGAGUUCUACAGUCCGACGAUCAAGUGCAUUCCCAGUGCUUUGUCAUCACUUCAGACAACCGCUAUAUUCUCGUCUGUGGCUUCUGGGAUAAAAGUUUCAGAGUCUAUUCUACAGACACAGGAAGAUUGAUCCAAGUGGUGUCAACAGAGGAUUGAGCAUCA"}, "B9": {"name": "ENSG00000198589:be:win_2051|CDS|ENSG00000198589|bound_else_gene|NA|bound_elsewhere_windowed (ssRNA)", "RNA": "GGGAGUUCUACAGUCCGACGAUCUACUGACUAUGCAUGAGGAUGACAAUCUAAUGGAUGUCCUACAGCUGCUUGUUGCAUUAAUGUCAGAACACCCUAACUCUAUGAUUCCUGCUUUUGACCAAAGGAAUGGGUUACGUGUUACAACAGAGGAUUGAGCAUCA"}, "B10": {"name": "chr17:42842016:42842117:+|3pUTR|ENSG00000131467|msi1|FALSE|unique (ssRNA)", "RNA": "GGGAGUUCUACAGUCCGACGAUCUUACUGUUUCUUUCCUCUGUGGGGCAUUGGAUCCUCCCACAGUUGCCCUGGUGAUGACUUAGGGCUUCCCAUCUGUGUACAUCCCACUUUGAAUCUUGAUCGUGACAAGAAAUACCUUAGCAACAGAGGAUUGAGCAUCA"}, "B11": {"name": "chr6:132296306:132296407:-|3pUTR|ENSG00000079931|msi1|FALSE|unique (ssRNA)", "RNA": "GGGAGUUCUACAGUCCGACGAUCAUGGGAAACAUAGAAAUGGUAUGUAUUAAUAACUGAUCAUAGGCUGAGGAGAAAAAAUGUAGCUGGCUGCAAACCCAGUGCUGUGAGGUGACUUAUAUGAGGUUCCAGAUCAAAGACAGGCAACAGAGGAUUGAGCAUCA"}, "B12": {"name": "chr2:69942770:69942871:+|3pUTR|ENSG00000059728|unk|total|mutant (ssRNA)", "RNA": "GGGAGUUCUACAGUCCGACGAUCUGUUUCCAGAUGUUUCUUUAUGUAAAUAUGACGCCAAUGUAAAUCCUGUGUCAAGAUCACCGAGAAUGGUGCUUUUUACUACAGUCCGCACAUGCAUUUUCCGAAACUACUACAUGUUUUCAACAGAGGAUUGAGCAUCA"}, "B13": {"name": "ENSG00000107863:be:win_51|CDS|ENSG00000107863|bound_else_gene|NA|bound_elsewhere_windowed (ssRNA)", "RNA": "GGGAGUUCUACAGUCCGACGAUCCAAGGCCUGCGAGGUCUCAAAAAAUAAAGAUGGAAAAGAACAAAGUGAAACUGUAUCACUGUCUGAAGAUGAAACAUUCUCCUGGCCAGGUCCCAAAACAGUUACGUUGAAAAGAACAUCCAACAGAGGAUUGAGCAUCA"}}, "note": "The full ranking holds about 5,800 sequences; the median of “enrichment r” is about 0.68, and the highest 2% start at about 11. A selection follows."}
{"biological_target": "T1, UNK ZnF1-6 (called full-length) (human, UniProt Q9C0B0 30-357)", "T1 sequence": "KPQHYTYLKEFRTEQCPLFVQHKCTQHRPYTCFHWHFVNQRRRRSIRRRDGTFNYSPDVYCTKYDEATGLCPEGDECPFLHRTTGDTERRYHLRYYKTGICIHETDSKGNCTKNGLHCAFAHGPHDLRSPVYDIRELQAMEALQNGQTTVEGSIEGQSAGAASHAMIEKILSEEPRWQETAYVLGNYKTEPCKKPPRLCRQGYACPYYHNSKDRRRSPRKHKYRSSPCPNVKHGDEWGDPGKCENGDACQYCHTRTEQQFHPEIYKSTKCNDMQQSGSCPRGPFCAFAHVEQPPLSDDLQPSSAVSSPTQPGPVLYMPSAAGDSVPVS", "test": "nsRBNS (natural sequence RNA bind-n-seq); RBNS binding buffer (assumed for nsRBNS): 25 mM Tris pH 7.5, 150 mM KCl, 3 mM MgCl2, 0.01% Triton X-100, 500 ug/ml BSA, 20 U/ml SUPERase-In, 4 C; UNK is unkempt and MSI1 is Musashi-1; names of the RNAs are library labels; protein concentration not given here; high values mean tight binding", "units": {"binding signal": "enrichment R"}}
{"binder": "B1", "binding signal": 0.471}
{"binder": "B2", "binding signal": 0.828}
{"binder": "B3", "binding signal": 0.58}
{"binder": "B4", "binding signal": 0.483}
{"binder": "B5", "binding signal": 0.461}
{"binder": "B6", "binding signal": 0.686}
{"binder": "B7", "binding signal": 0.795}
{"binder": "B8", "binding signal": 0.285}
{"binder": "B9", "binding signal": 0.35}
{"binder": "B10", "binding signal": 0.557}
{"binder": "B11", "binding signal": 0.863}
{"binder": "B12", "binding signal": 0.355}
{"binder": "B13", "binding signal": 0.505}
